Among the data in ChEMBL document CHEMBL3988442, “University of Dundee, Small-Polar-MMV Screening Library” (2021) are Percent Effect values, retold here.

Parameters in all cases: scale not given: direction of the effect not stated beside the values
Assay [1] concerns the target Protein translocase subunit SecA (Escherichia coli (strain K12)) (UniProt P10408). Nature of the assay: Assay to Identify E. coli SecA ATPase Inhibitors. The assay is classed as functional. The settings on record: 30 µM.
Assay [2] deals with T1, Ubiquitin-activating enzyme e1, putative (Leishmania donovani (strain BPK282A1)) (UniProt E9BSI1).
T1 sequence (whole entry): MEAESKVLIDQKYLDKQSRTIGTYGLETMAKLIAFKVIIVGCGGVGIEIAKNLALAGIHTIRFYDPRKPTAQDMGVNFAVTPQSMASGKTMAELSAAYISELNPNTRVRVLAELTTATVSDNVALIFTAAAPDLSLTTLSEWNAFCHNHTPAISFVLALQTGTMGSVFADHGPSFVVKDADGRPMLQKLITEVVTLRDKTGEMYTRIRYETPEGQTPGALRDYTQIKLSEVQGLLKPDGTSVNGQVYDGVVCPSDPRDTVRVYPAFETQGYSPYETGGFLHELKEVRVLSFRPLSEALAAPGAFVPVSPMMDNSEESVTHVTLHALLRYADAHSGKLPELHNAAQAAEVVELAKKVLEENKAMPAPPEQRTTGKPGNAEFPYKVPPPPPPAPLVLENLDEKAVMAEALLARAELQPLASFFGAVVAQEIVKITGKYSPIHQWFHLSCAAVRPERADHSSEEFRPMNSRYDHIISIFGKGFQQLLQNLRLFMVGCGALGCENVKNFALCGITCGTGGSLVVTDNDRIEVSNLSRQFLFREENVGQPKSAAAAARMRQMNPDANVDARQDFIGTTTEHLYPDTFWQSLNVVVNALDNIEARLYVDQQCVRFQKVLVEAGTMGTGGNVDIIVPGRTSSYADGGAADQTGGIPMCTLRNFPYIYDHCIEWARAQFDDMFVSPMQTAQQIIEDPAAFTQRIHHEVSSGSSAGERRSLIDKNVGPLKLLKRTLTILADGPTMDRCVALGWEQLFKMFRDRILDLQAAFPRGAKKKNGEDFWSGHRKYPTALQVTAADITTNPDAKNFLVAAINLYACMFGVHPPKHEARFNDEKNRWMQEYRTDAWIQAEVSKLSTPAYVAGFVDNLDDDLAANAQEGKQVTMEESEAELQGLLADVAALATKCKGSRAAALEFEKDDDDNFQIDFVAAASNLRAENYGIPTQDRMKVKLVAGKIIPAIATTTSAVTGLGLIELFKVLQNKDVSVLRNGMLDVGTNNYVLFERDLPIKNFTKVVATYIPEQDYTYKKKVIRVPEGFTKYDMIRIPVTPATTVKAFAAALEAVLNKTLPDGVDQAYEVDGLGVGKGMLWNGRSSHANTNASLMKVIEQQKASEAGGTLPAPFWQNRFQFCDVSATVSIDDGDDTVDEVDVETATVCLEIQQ
Nature of the assay: Leishmania donovani Ubiquitin Activating Enzyme (LdE1). The settings on record: 30 µM. The class given is functional.

Assay [3] addresses T2, Aspartate--tRNA(Asp/Asn) ligase (Mycobacterium tuberculosis (strain ATCC 25618 / H37Rv)) (UniProt P9WFW3).
T2 sequence (whole entry): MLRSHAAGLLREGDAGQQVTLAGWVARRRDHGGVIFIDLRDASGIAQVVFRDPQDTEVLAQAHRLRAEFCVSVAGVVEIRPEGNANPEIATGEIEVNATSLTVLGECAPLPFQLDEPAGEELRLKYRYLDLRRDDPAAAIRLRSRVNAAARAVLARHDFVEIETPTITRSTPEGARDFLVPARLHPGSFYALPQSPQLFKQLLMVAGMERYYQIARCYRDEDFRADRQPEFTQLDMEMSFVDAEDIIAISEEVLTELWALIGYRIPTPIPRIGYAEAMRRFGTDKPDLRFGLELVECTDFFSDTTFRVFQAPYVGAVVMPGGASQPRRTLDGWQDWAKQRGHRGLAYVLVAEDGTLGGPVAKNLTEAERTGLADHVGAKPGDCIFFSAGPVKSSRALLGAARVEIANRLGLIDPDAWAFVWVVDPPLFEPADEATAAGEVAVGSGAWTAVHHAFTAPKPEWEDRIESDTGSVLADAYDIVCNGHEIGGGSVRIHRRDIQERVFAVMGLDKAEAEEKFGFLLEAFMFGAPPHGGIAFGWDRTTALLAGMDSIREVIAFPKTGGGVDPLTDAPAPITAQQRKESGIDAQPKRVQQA
Nature of the assay: Assay for Asp RNA synthetase-1 from Mycobacterium tuberculosis. The class given is functional. The settings on record: 30 µM.

The target in assay [4] is AMP-activated protein kinase, AMPK (Homo sapiens) (UniProt P54646+O43741+P54619+Q9UGJ0+Q9Y478+Q13131+Q9UGI9). Nature of the assay: AMP-dependent Kinase enzyme assay. An in vitro enzyme assay that detects ADP turnover that is directly proportional to AMPK activity. This uses naive AMPK that is activated during the assay with MK-8722. The settings on record: 30 µM. The class given is functional.

Assay [5] has as its target Sialic acid-binding Ig-like lectin 9 (Homo sapiens) (UniProt Q9Y336). Nature of the assay: Hs-Siglec9 ALPHAscreen SOP 20170721. The note with it: 10 µM. (In general: In Alpha technology, singlet oxygen from a donor bead excites a nearby acceptor bead.)
Another assay relates to Trypanosoma cruzi. Nature of the assay: Trypanosoma cruzi phosphomannomutase and mannose-1-phosphate guanylyltransferase assay. The settings on record: 10 µM. The class given is functional.
Assay [6] deals with T3, Arginase-2, mitochondrial (Homo sapiens) (UniProt P78540).
T3 sequence (whole entry): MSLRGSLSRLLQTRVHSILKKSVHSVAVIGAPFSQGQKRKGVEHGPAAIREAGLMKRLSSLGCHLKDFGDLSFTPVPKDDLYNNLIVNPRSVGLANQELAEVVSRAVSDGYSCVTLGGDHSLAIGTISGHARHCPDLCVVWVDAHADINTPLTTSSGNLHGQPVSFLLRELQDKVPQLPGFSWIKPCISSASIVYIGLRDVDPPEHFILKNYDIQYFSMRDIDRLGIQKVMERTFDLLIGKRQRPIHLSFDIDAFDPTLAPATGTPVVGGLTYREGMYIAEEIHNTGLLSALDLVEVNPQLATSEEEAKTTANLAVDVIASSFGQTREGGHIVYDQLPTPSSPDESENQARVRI
Nature of the assay: in vitro enzyme assay to detect the production of urea directly proportional to the activity of Arginase II. Note: in the data most compounds retested in dose-response had high values. The assay is classed as functional. The settings on record: 33.3 µM.

In assay [7] the target is T4, Proteasome subunit beta (Trypanosoma cruzi) (UniProt O96673).
T4 sequence (whole entry): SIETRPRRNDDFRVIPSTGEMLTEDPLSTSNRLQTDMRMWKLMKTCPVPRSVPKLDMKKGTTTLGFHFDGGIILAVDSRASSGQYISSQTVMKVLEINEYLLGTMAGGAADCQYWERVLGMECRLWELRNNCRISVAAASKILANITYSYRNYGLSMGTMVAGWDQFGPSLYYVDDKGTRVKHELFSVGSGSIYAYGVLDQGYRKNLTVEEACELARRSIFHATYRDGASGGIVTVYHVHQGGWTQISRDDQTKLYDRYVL
Nature of the assay: Trypanosoma cruzi proteasome chymotrypsin-like activity (TcProtChymo) assay. Note: in the data most compounds retested in dose-response had high values. The class given is functional. The settings on record: 9.37 µM.

The species entered for the next assay is Homo sapiens. Nature of the assay: To identify inhibition of the IFN signalling (Jak-Stat) pathway via expression of an eGFP reporter gene under the control of an IFN-stimulated response element (ISRE) containing MxA promoter. The assay is classed as functional. The note with it: 30 µM. On the technique in general: Reporter assays use an easily measured gene product as a stand-in for the process of interest.

Assay [8] concerns the target Shiga toxin 2 (Escherichia coli O157:H7) (UniProt P09385+P09386). Nature of the assay: E. coli 0.157:H7 Shiga Toxin SOP - stx2 screening assay. The note with it: 30 µM. The assay is classed as functional.
Assay [9] addresses T5, Tyrosyl-tRNA synthetase, putative (Trypanosoma cruzi (strain CL Brener)) (UniProt Q4DSP6).
T5 sequence (whole entry): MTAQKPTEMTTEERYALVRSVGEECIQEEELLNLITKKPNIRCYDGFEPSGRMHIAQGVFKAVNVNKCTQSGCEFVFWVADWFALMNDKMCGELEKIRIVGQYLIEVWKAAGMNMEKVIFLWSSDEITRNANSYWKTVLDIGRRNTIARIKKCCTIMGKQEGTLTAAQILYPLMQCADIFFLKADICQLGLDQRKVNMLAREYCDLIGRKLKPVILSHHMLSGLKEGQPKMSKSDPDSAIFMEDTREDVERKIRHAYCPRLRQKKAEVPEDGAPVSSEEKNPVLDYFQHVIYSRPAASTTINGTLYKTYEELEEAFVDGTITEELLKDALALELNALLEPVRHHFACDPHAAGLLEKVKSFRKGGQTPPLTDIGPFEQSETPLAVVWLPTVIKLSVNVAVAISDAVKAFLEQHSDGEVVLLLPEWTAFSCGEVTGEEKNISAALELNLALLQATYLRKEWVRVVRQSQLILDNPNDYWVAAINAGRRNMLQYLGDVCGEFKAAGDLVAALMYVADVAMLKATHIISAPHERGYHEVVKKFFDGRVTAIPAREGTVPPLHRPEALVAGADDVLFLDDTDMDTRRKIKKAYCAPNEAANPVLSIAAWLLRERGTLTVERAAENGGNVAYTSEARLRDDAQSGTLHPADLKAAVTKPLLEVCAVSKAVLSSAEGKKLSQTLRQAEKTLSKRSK
Nature of the assay: Trypanosoma cruzi tyrosyl tRNA synthetase (TcYRS) _High Tyrosine SOP. Note: in the data most compounds retested in dose-response had high values. The assay is classed as functional. The settings on record: 30 µM.

Assay [10] has as its target T5, Tyrosyl-tRNA synthetase, putative (Trypanosoma cruzi (strain CL Brener)). Nature of the assay: Trypanosoma cruzi tyrosyl tRNA synthetase (TcYRS) SOP. The settings on record: 30 µM. The class given is functional.
Assay [11] has as its target Chromo domain-containing protein 1 (Saccharomyces cerevisiae (strain ATCC 204508 / S288c) (Baker's yeast)) (UniProt P32657). Nature of the assay: ScCHD-1 Enzyme Inhibition Assay. Note: in the data most compounds retested in dose-response had high values. The assay is classed as functional. The note with it: 30 µM.

Each structure is given as a SMILES string. For some of these results: Measured potencies and affinities stand elsewhere.

Sequence of Chromo domain-containing protein 1 (Saccharomyces cerevisiae (strain ATCC 204508 / S288c) (Baker's yeast)) (P32657 whole entry, the tested form may be a part): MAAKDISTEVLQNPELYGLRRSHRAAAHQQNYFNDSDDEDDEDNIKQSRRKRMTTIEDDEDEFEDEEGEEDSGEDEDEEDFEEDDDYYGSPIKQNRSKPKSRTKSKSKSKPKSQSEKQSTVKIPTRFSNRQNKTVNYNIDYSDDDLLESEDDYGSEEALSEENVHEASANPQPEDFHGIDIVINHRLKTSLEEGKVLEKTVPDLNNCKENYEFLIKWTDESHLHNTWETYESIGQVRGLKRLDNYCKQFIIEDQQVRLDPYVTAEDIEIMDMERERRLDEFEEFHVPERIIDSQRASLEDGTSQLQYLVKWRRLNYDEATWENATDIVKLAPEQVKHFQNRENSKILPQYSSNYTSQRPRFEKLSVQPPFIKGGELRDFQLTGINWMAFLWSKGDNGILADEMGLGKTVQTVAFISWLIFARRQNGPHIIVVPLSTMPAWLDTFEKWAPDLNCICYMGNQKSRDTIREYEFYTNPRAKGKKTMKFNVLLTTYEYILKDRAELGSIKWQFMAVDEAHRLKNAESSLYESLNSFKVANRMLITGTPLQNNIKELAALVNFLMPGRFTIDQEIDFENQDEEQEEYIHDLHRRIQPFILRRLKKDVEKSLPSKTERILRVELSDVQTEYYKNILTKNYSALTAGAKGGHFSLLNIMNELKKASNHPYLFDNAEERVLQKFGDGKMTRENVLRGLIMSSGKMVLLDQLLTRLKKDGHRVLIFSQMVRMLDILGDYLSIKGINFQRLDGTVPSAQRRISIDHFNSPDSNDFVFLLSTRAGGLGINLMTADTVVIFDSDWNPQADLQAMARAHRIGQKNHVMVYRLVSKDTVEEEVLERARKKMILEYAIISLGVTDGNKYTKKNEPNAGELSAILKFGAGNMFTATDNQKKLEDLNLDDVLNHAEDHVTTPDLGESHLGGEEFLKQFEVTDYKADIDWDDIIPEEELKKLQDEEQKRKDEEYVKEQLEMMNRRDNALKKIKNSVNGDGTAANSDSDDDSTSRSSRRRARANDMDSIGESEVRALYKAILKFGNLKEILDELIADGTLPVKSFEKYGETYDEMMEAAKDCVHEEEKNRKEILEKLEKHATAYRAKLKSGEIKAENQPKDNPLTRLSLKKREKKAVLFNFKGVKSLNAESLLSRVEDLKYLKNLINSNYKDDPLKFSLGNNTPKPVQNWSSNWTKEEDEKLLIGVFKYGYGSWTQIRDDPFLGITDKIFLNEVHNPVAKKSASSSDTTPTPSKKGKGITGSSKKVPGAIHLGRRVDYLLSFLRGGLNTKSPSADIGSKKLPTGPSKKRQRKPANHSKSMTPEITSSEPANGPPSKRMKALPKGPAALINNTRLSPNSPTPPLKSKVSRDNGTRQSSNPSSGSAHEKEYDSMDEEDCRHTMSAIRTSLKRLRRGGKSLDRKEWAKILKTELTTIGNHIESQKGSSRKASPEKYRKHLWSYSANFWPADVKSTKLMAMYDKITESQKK
Sequence of Sialic acid-binding Ig-like lectin 9 (Homo sapiens) (Q9Y336 whole entry): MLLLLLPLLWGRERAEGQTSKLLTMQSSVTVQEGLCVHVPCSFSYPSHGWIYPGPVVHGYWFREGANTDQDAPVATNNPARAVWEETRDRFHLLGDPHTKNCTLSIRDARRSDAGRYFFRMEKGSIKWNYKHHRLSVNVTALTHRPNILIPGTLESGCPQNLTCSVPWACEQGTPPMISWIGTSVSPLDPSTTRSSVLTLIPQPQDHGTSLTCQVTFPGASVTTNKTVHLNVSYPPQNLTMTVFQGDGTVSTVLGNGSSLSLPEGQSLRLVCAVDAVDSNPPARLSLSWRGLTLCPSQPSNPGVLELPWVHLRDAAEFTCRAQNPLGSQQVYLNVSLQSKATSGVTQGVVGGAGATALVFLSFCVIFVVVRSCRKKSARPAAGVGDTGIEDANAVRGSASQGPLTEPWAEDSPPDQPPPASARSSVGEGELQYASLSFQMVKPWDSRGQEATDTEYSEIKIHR
Sequence of Protein translocase subunit SecA (Escherichia coli (strain K12)) (P10408 whole entry): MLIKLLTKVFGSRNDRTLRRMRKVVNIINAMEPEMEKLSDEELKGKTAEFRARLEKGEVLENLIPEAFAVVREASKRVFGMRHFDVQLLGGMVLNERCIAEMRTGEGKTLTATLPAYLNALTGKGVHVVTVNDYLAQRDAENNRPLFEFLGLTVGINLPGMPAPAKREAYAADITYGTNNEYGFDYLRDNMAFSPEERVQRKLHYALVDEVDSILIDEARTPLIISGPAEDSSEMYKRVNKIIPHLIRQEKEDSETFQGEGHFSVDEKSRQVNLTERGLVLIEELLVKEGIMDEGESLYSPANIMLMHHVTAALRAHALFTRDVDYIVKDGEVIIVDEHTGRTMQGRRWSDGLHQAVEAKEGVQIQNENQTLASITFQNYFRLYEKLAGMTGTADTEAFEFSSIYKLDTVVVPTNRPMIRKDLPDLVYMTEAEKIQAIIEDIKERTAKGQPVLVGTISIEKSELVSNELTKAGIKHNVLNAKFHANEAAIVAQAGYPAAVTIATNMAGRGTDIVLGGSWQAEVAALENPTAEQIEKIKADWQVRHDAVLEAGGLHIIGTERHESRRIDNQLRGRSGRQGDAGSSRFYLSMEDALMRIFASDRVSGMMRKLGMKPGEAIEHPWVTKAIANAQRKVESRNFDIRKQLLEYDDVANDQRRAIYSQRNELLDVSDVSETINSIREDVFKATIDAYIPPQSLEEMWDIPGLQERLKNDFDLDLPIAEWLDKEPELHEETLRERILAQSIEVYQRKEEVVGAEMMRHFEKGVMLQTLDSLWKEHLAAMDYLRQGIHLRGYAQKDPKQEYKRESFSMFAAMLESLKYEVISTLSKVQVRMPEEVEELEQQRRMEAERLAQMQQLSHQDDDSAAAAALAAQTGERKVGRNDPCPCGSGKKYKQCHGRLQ

`CCN(Cc1cccnc1)CC1CCCO1` (configuration not stated): the Percent Effect in assay [1] was -3.64%; in assay [2], 0%; in assay [3], 6.87%; in assay [4] it was -3.71%; in assay [5] it was -1.05%; in the assay on Trypanosoma cruzi, -5.88%. Besides, the Percent Effect was -6.82% in [6]; 1.77% in assay [7]; 3.09% in the assay listed under Homo sapiens; -16.3% in assay [8]; 2.15% in assay [9]; 2.5% in [10]. Besides, the Percent Effect in assay [11] was -3.4%.
As to `O=C(c1ccc2c(c1)COC2)N1CCC(Nc2ccccc2)CC1`, the Percent Effect in assay [1] is -4.95%; in assay [2], 7.79%; in assay [3] it was -0.152%; in [4] it was 5.07%; in assay [5], 13.2%; in the assay on Trypanosoma cruzi, 5.06%. The Percent Effect in [6] is 1.78%; in assay [7], -4.05%; in the assay filed under Homo sapiens it was 25%; in assay [8], 1.98%; in assay [9] it was 6.8%; in [10], 24.4%. Also, the Percent Effect in assay [11] is -6.83%.
For `COc1cccc(CCNCc2c(C)nn(C)c2N(C)C)c1`, the Percent Effect is -3.25% in assay [1]; 10.5% in assay [2]; -2.61% in [3]; -2.73% in [4]; 0.941% in assay [5]; -4.13% with Trypanosoma cruzi. Also, the Percent Effect in [6] was -3.45%; in assay [7] it was 13.4%; in the assay filed under Homo sapiens it was -20.1%; in assay [8], 28.4%; in assay [9], 3.43%; in assay [10], 12.2%. Besides, the Percent Effect in assay [11] was -4.73%.
On to `O=C(c1cnn2c1OCCC2)N1CCC2(CC1)OCCO2`, for which the Percent Effect in [1] was -0.752%; in assay [2], 2.6%; in assay [3], -2.99%; in assay [4], 3.51%; in [5] it was 6.26%; in the assay with Trypanosoma cruzi, -6.02%. Besides, the Percent Effect in assay [6] is -1.94%; in [7], 7.49%; in the assay filed under Homo sapiens, 14.6%; in [8], 4.26%; in assay [9] it was 6.35%; in assay [10], 11.5%. For the same compound, in [11], the Percent Effect is -7.54%.
